Screens from PubChem.
Gli-Sufu antag: Gli-Sufu pathway antagonism; Sufu-KO-LIGHT fibroblasts, Gli luciferase reporter luminescence; inhibition, % at 5 µM; 340,000 compounds, 0.74% hits;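 active = inhibition above about 55%, limit read from the data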
697 NFkB inh: inhibitors of the PMA/ionomycin-induced NF-kB reporter in 697 B cells; 697 B-cell NF-kB luciferase reporter, 16 h; inhibition, % at 4 µM; 330,000 compounds, 0.33% hits; AID 435022; in the data active = inhibition above about 35%
TAG inh: triacylglycerol accumulation inhibition | H9c2 cells, Nile Red lipid (TAG) fluorescence; cells loaded with 200 µM oleic acid | inhibition, % at 12.5 µM | 230,000 compounds, 0.66% hits | AID 651582;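 active = pattern-corrected inhibition of lipid staining of at least 50% with the nuclear-stain viability signal not falling by more than 50%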
Jurkat NFkB inh: inhibitors of the PMA/ionomycin-induced NF-kB reporter in Jurkat cells; PMA/ionomycin-induced NF-kB luciferase reporter, luminescence; inhibition, % at 4 µM; 330,000 compounds, 0.53% hits; AID 435003; in the data active = inhibition above about 50%
Shn3 inh set2: inhibitors of Schnurri-3 3'UTR reporter in osteoblasts; Clone20 osteoblast Shn3 3'UTR firefly luciferase, 24 h; inhibition, % at 12.5 µM; 360,000 compounds, 0.52% hits; AID 588674;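 active = mean inhibition of at least 75% with every replicate also reaching 75%; inconclusive = mean inhibition at least 75% but some replicate below; inactive = mean inhibition below 75%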
aSyn 5UTR inh: MLPCN primary screen, SNCA 5' untranslated region; alpha-synuclein 5'UTR reporter, inhibitor activity; inhibition, % (tested at 7.5 µM); 300,000 compounds, 0.82% hits; AID 1813; in the data active = inhibition above about 60%; inconclusive = no clear call, values can overlap the other calls;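 note: H4 neuroglioblastoma cells stably carrying SNCA 5'UTR luciferase fusion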
697 NFkB conf: lowers PMA/ionomycin-induced NF-kB signal in 697 B cells; shares compounds with 697 NFkB inh; 697 B-cell NF-kB luciferase, 16 h; inhibition, % at 4 µM; 2,000 compounds, 35% hits; AID 449746; in the data active = inhibition mostly above about 28%, no sharp cut-off; inactive = mostly below about 22%
A number is an active result; i = inactive; ? = inconclusive; nt = no result given. The list is not random: actives were taken first. Their share in the collection is about 2.3%.

SMILES | Gli-Sufu antag | 697 NFkB inh | TAG inh | Jurkat NFkB inh | Shn3 inh set2 | aSyn 5UTR inh | 697 NFkB conf
CC1CCN(c2c(NCC3CCC(C(=O)NC4CCCCCC4)CC3)c(=O)c2=O)CC1 (stereo not drawn) | i | i | i | i | i | i | nt
CC(C)(C)C(=O)C[n+]1ccc(C(N)=O)cc1 | i | i | nt | i | i | i | nt
CCOc1ccccc1OCCOc1ccccc1OC(C)C | i | i | i | i | i | i | nt
COc1cccc2sc(=NC(=O)CS(=O)(=O)c3ccccc3)n(C)c12 | nt | nt | i | nt | i | nt | nt
Cc1csc(NC(=O)CCc2c(C)nc3cc(-c4ccc(Cl)cc4)nn3c2C)n1 | i | 42.5 | i | i | i | nt | 42.5
Cc1ccc(N=Cc2sc(O)c3ccccc23)c(C)c1 | i | i | i | i | i | i | nt
COc1ccc2oc(=N)c(C(=O)Nc3ccccc3)cc2c1 | i | i | i | i | i | nt | nt
Fc1ccc(C2=Nn3c(nnc3-c3n[nH]c4c3CCC4)SC2)cc1 | i | 43.6 | i | i | i | i | 53.4
COC(=O)c1ccc(C(=O)OC)c(NS(=O)(=O)c2ccc(NC(C)=O)cc2)c1 | i | i | nt | i | i | i | nt
CCc1ccc(CN(C)C(=O)C2CCC(=O)N(CC3CCCCC3)C2)cc1 (stereo not drawn) | i | i | i | i | i | i | nt
CCOC(=O)c1[nH]c(C)c(C(=O)NCCc2ccc(OC)cc2)c1C | i | 36 | nt | i | i | i | i
O=C(c1ccc(Cl)s1)N1CCc2ccccc21 | i | i | nt | i | i | i | nt
CNc1cnc(-c2cccc(C(=O)N3CCOCC3)c2)cn1 | nt | nt | i | nt | i | nt | nt
COc1ccc(N2CCN(C(=O)CSc3nnc4n3C(C)(C)Cc3ccccc3-4)CC2)cc1 | i | i | nt | i | i | i | nt
COc1cccc(N/C=C/c2onc(C)c2[N+](=O)[O-])c1 | i | i | nt | i | i | i | nt
C=CCOc1ccccc1CN(C(=O)CCl)c1ccc2c(c1)OCO2 | i | 42 | nt | i | i | i | 32
Cc1nc2cc(-c3ccc(Cl)cc3)nn2c(C)c1CCC(=O)NC(C)c1ccc2c(c1)OCCO2 (stereo not drawn) | i | 37.0 | i | i | i | 73.8 | 27.5
Cc1cccc2cc(CN(Cc3cccnc3)C(=O)c3ccncc3)c(=O)[nH]c12 | i | i | i | i | i | i | nt
Cc1ccccc1NC(=O)NCC1CCN(C(=O)OC(C)(C)C)CC1 | i | i | i | i | i | i | nt
COc1cccc(C(=O)N2CCC2(C)C(=O)O)c1 (stereo not drawn) | nt | nt | i | nt | i | nt | nt
CCC(=O)OCC(=O)N=c1sccn1Cc1ccc(C)cc1 | i | i | i | i | i | i | nt
O=C(COC(=O)c1cnccn1)c1ccc2ccccc2c1 | i | i | i | i | i | i | nt
Cc1ncc(S(=O)(=O)c2ccc(Cl)cc2)c(-c2ccccc2)n1 | i | 39.7 | nt | i | i | i | i
CCc1nc(C)cn1S(=O)(=O)c1cc(C)c(OC)cc1C | i | i | i | i | i | i | nt
Cc1ccccc1NC(=O)C1CCCN(C(=O)Nc2ccc(F)cc2)C1 (stereo not drawn) | i | i | nt | i | i | i | nt
SMILES | Gli-Sufu antag | 697 NFkB inh | TAG inh | Jurkat NFkB inh | Shn3 inh set2 | aSyn 5UTR inh | 697 NFkB conf
COc1cc(NC(=O)c2ccco2)c(OC)cc1NC(=O)c1cc(OC)c(OC)c(OC)c1 | i | 41.0 | i | i | i | i | 33.5
COn1c(-c2ccccc2)nc2ccc(Cl)cc21 | i | i | nt | i | i | i | nt
COc1cc(OC)cc(-c2cc3nc(C)c(CCC(=O)NCc4ccccc4)c(C)n3n2)c1 | i | 38.2 | i | i | i | 75.0 | 44.6
COCCn1c(-c2ccc(Cl)cc2Cl)nc2c(c(=O)c3ccccc3n2C)c1=O | i | 41.0 | i | i | i | i | i
COc1ccc(-c2[nH]nc3oc(=O)cc(C)c23)cc1 | i | 35 | i | i | i | i | i
COCC(=O)Nc1cccc(-c2ccc3nncn3n2)c1 | i | i | nt | i | i | i | nt
COC(=O)[C@H](C)NC(=O)Nc1cccc(C(F)(F)F)c1 | i | 35.6 | nt | i | i | i | i
CCOC(=O)C1=C(N)OC2=C(C(=O)CC(C)(C)C2)C1c1ccc(C)s1 (stereo not drawn) | i | i | i | i | i | i | nt
O=C(c1ccco1)N1CCN=C1SCc1cccnc1 | i | i | i | i | i | i | nt
O=C(NC(Cc1c[nH]c2ccccc12)C(=O)Nc1ccc(F)cc1)c1cccs1 (stereo not drawn) | i | i | i | i | i | i | nt
Cc1cc2c(C)c(C)c(=O)[nH]c2cc1N | i | 35.7 | i | i | i | i | i
Cc1nn(C)c(C)c1CN(C)C(=O)c1cnn2c1NC(c1ccccc1)CC2C(F)(F)F (stereo not drawn) | i | 39.4 | nt | i | i | i | i
COc1ccc(OCc2cc(C(=O)N[C@H]3CCCCNC3=O)no2)c(Cl)c1 | i | i | i | i | i | i | nt
COc1ccc(-c2ccc(-c3nc4ccc(C)cn4c3NC3CCCCC3)cc2OC)cc1 | i | i | i | i | i | i | nt
CC1CCCN(CCCNC(=O)c2ccc(CS(=O)(=O)Cc3cccc(Cl)c3)o2)C1 (stereo not drawn) | i | i | nt | i | i | i | nt
Cc1nnc2ccc(-c3ccc(NC(=O)Cc4cccs4)cc3)nn12 | i | 35.8 | i | i | i | i | i
O=C(CN1C(=O)c2ccccc2S1(=O)=O)c1ccc(F)c(F)c1 | i | i | i | i | i | i | nt
COCCN1C(=O)/C(=C/c2ccc(Oc3ccc([N+](=O)[O-])cn3)c(OC)c2)SC1=Nc1ccccc1 | i | 49.5 | nt | i | i | i | i
COc1ccc(/C=N/n2c(-c3n[nH]c4c3CCC4)n[nH]c2=S)cc1OC | i | i | i | i | i | i | nt
O=C1CCCC2=C1C(c1ccc3c(c1)OCO3)c1c([nH]n(-c3ccccc3)c1=O)N2 (stereo not drawn) | i | i | nt | i | i | i | nt
Cc1csc(NC(=O)/C=C/c2ccc3c(c2)OCO3)n1 | i | 69.8 | i | i | i | i | 64.2
CC(=O)c1ccc(NC(=O)CN2CCN(CC(=O)Nc3ccc(C(C)=O)cc3)CC2)cc1 | i | i | nt | i | i | i | nt
CN(C)/C=C(\C#N)S(=O)(=O)c1ccc(Cl)cc1 | i | i | i | i | i | i | nt
CCc1nc2c(c(=O)c3ccccc3n2C)c(=O)n1CCc1ccc(OC)cc1 | nt | i | nt | i | nt | 74.0 | i
CCN1CCN(C(=O)c2nn(C)c3c2CS(=O)(=O)c2ccccc2-3)CC1 | i | i | nt | i | i | i | nt
COc1ccc(-c2noc(N3CCC(C(=O)Nc4ccc(F)cc4F)CC3)n2)cc1 | i | 36 | i | i | i | i | 35
